Molecules are shown by their SMILES. “And” between values parts separate entries of the source, which are not always exact repeats. Identical values can stand only once. Inconclusive results are not listed. The source made the active and inactive calls. Rule for the calls, unless noted: active = hit-call score of the fitted dose curve at least 0.9, where 1 is the maximum; inconclusive = response in the unintended direction; inactive = score below 0.9.

One may read the AC50 as the concentration at which the activity in the assay is half-maximal.

Test [1] in a line: ATG_NRF2_ARE_CIS: Attagene CIS-FACTORIAL HepG2 Assay for human Nuclear Factor Erythroid 2 Related Factor 2 (NFR2) response to Antioxidant Response Elements (ARE) (AID 2282992; active = hit-call score of the fitted dose curve at least 0.9, where 1 is the maximum; inactive = score below 0.9). As to conditions: HepG2 Attagene ARE/NRF2 reporter, transcription factor activity; actives raise or lower the signal. The gist of the method: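 Cis-factorial assay: transfected HepG2 reporter library, 24 h dosing, mRNA readout via RT-PCR/CE; DMSO-referenced bidirectional analysis.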

Test [2] is described as follows: ATG_Oct_MLP_CIS: Attagene CIS-FACTORIAL HepG2 Assay for human Octamer-Binding Transcription Factor (Oct) (AID 2282993; active = hit-call score of the fitted dose curve at least 0.9, where 1 is the maximum; inactive = score below 0.9). The conditions noted are these: HepG2 Attagene cis-factorial Oct reporter, mRNA; actives raise or lower the signal. In short, it runs like this:
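Cells of the HepG2 line express promoter-controlled reporter sequences whose mRNA levels, after 24 h treatment, are measured by RT-PCR and capillary electrophoresis. Increases and decreases are scored relative to DMSO.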

Test [3] has as its target human Peroxisome Proliferator-activated Receptor alpha (PPARa), PPARA (gene 5465) (UniProt Q07869). The test can be described thus: ATG_PPARa_TRANS: Attagene TRANS-FACTORIAL HepG2 Assay for human Peroxisome Proliferator-activated Receptor alpha (PPARa) (AID 2283001).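 For AC50: potency for gain of reporter signal over DMSO so agonist or activator.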 In short, it runs like this: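 Read-out is fluorescence of reporter cDNA fragments resolved by capillary electrophoresis after RT-PCR. Human HepG2 liver cells carried transfected PPARa-Gal4 chimera and GAL4-UAS reporter units, treated 24 h; activity scored as increase over DMSO.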

The target in test [4] is human Retinoic Acid Receptor beta (RARb), RARB (gene 5915) (UniProt P10826). The test can be described thus: ATG_RARb_TRANS: Attagene TRANS-FACTORIAL HepG2 Assay for human Retinoic Acid Receptor beta (AID 2283004). The gist of the method: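 HepG2 cells were transiently transfected with GAL4-UAS reporter units that report activity of exogenous chimeric NR-Gal4 proteins, then exposed to compound for 24 h. Reporter mRNA was quantified by RT-PCR with capillary electrophoresis fluorescence, as gain of signal over DMSO.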
Sequence of human Retinoic Acid Receptor beta (RARb), RARB (gene 5915) (P10826 whole entry, looked up, the tested form may be a part): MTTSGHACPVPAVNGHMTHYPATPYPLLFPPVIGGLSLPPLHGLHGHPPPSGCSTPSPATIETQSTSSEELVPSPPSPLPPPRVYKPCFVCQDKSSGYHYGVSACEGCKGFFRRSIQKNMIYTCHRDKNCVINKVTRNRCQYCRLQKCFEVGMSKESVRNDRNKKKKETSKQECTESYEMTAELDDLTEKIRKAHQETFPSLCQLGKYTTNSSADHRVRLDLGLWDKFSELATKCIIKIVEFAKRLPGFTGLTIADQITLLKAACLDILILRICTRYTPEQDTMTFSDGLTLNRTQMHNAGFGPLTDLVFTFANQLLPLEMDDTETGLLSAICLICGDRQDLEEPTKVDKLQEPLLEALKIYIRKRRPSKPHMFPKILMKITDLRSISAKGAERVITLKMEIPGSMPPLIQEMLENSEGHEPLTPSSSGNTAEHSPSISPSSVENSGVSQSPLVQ

The target in test [5] is Peroxisome proliferator-activated receptor gamma (Homo sapiens) (UniProt P37231). The test can be described thus: ATG_PPARg_TRANS: Attagene TRANS-FACTORIAL HepG2 Assay for human Peroxisome Proliferator-activated Receptor-gamma (PPARg) (AID 2283007). The gist of the method: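 HepG2 cells transiently transfected with multiplexed GAL4-UAS reporter units and exogenous chimeric NR-Gal4 proteins; reporter mRNA quantified after 24 h compound exposure by RT-PCR, fluorescent labelling, HpaI digestion and capillary electrophoresis; gain-of-signal fitted versus DMSO baseline.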
Sequence of Peroxisome proliferator-activated receptor gamma (Homo sapiens) (P37231 whole entry, looked up, the tested form may be a part): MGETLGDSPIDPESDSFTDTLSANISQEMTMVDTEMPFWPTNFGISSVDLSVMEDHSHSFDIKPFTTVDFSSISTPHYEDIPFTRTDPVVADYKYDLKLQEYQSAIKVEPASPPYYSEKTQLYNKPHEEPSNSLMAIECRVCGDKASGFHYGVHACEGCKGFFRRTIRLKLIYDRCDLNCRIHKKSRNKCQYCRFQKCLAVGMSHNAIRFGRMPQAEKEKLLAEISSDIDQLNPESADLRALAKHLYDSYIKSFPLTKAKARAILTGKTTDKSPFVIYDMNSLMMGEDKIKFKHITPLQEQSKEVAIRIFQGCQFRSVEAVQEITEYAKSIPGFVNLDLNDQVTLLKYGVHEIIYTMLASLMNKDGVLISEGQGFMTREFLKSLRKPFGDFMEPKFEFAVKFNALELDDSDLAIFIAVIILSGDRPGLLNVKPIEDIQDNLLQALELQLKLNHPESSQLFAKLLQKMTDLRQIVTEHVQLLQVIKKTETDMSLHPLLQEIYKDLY

In test [6] the target is Retinoic acid receptor RXR-alpha (Homo sapiens) (UniProt P19793). The test can be described thus: ATG_RXRa_TRANS: Attagene TRANS-FACTORIAL HepG2 Assay for human Retinoid X Receptor alpha (RXRa) (AID 2283012). The gist of the method: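 Transient transfection of human HepG2 with multiple GAL4-UAS reporter constructs; 24 h compound exposure; total RNA isolated, reverse-transcribed, PCR-amplified, 6-FAM labelled, HpaI-cut, resolved by capillary electrophoresis. Positive-direction fit versus DMSO.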
Sequence of Retinoic acid receptor RXR-alpha (Homo sapiens) (P19793 whole entry, looked up, the tested form may be a part): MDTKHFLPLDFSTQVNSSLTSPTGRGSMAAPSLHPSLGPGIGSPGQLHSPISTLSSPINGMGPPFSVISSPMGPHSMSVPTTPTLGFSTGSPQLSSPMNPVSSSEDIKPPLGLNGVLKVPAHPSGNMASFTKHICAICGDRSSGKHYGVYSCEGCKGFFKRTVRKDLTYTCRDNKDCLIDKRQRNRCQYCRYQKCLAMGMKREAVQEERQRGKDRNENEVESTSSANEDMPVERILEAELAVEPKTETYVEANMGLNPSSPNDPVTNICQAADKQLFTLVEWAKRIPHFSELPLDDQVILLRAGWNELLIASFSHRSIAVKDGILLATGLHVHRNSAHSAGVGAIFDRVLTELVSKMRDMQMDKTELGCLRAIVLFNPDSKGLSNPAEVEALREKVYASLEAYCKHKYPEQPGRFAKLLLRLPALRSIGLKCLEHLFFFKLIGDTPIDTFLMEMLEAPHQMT

Test [7] addresses Nuclear receptor subfamily 1 group I member 2 (Homo sapiens) (UniProt O75469). The test can be described thus: ATG_PXR_TRANS: Attagene TRANS-FACTORIAL HepG2 Assay for human Pregnane X Receptor (PXR) (AID 2283008). In short, it runs like this: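 Fluorescence intensity of FAM-labelled, HpaI-digested reporter amplicons, separated by capillary electrophoresis, quantifies induction. HepG2 cells with PXR-Gal4 trans-reporter system were exposed 24 h; DMSO defines baseline.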

In test [8] the target is human RAR-related Orphan Receptor gamma (RORg), RORC (gene 6097) (UniProt P51449). The test can be described thus: ATG_RORg_TRANS: Attagene TRANS-FACTORIAL HepG2 Assay for human RAR-related Orphan Receptor gamma (RORg) (AID 2283011). The gist of the method: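 HepG2 cells transiently transfected with GAL4-UAS reporter units and chimeric RORg-Gal4 construct; after 24 h chemical exposure, reporter mRNA measured by RT-PCR with fluorescent capillary electrophoresis, gain of signal fitted against DMSO.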
Sequence of human RAR-related Orphan Receptor gamma (RORg), RORC (gene 6097) (P51449 whole entry, looked up, the tested form may be a part): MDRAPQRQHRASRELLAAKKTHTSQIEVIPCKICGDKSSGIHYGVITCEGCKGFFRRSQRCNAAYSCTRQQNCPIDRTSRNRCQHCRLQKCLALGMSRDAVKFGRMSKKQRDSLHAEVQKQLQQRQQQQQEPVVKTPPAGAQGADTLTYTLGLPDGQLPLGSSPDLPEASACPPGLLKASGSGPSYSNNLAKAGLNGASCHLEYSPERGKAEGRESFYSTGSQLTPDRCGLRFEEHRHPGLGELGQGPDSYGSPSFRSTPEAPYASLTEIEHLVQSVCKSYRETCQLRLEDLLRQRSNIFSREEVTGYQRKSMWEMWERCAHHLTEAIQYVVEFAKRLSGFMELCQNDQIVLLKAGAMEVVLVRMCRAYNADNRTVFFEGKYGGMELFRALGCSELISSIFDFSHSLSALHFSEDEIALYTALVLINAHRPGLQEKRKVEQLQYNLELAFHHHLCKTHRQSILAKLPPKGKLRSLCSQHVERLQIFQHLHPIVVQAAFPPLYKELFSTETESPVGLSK

In test [9] the target is human Peroxisome Proliferator-activated Receptor delta (PPARd), PPARD (gene 5467) (UniProt Q03181). The test can be described thus: ATG_PPARd_TRANS: Attagene TRANS-FACTORIAL HepG2 Assay for human Peroxisome Proliferator-activated Receptor delta (PPARd) (AID 2283002). In short, it runs like this: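 Transient HepG2 transfection (multiple GAL4-UAS RTUs, chimeric receptor-Gal4); 24 h dosing; total RNA → oligo(dT) RT → PCR → 6-FAM primer extension → HpaI cut → CE. Positive direction vs DMSO.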
Sequence of human Peroxisome Proliferator-activated Receptor delta (PPARd), PPARD (gene 5467) (Q03181 whole entry, looked up, the tested form may be a part): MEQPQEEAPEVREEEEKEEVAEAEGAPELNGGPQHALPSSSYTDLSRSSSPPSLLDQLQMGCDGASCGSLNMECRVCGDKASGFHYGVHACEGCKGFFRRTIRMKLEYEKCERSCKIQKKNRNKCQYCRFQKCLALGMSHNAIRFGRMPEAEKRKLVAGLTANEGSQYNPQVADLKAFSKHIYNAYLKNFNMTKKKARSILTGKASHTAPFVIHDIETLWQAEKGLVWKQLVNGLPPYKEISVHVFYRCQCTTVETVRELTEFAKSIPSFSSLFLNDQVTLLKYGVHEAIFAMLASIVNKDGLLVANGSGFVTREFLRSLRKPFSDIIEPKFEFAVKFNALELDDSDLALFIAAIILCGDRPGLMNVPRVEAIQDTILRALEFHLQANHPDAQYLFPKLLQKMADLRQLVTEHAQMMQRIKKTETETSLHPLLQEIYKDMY

Test [10] deals with Retinoic acid receptor alpha (Homo sapiens) (UniProt P10276). The test can be described thus: ATG_RARa_TRANS: Attagene TRANS-FACTORIAL HepG2 Assay for human Retinoic Acid Receptor alpha (RARa) (AID 2283005). The gist of the method: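 Reporter transcripts, measured by RT-PCR with fluorescent labeling and capillary electrophoresis after 24 h dosing, reflect activity of an exogenous human RARa–GAL4 fusion in transiently transfected HepG2. Fitted for increase relative to DMSO.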
Sequence of Retinoic acid receptor alpha (Homo sapiens) (P10276 whole entry, looked up, the tested form may be a part): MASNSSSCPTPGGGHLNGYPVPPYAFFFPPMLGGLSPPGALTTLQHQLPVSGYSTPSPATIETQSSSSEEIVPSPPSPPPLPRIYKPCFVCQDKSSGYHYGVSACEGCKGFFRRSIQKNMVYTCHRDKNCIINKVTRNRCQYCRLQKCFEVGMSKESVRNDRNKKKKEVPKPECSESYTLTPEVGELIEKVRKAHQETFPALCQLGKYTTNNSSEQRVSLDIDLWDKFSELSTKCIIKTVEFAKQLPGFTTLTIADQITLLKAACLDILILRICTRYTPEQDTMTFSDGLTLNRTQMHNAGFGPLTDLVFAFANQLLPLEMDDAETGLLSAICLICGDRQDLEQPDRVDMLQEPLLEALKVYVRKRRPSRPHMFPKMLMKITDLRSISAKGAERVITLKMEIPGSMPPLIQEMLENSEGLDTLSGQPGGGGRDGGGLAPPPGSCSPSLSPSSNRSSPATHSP

Test [11] addresses human Retinoic Acid Receptor gamma (RARg), RARG (gene 5916) (UniProt P13631). The test can be described thus: ATG_RARg_TRANS: Attagene TRANS-FACTORIAL HepG2 Assay for human Retinoic Acid Receptor gamma (RARg) (AID 2283009). In short, it runs like this:
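Transient transfection of HepG2 with multi-reporter constructs, then 24 h chemical treatment. Total RNA isolated, reverse-transcribed, PCR-amplified, fluorescently labelled and resolved by capillary electrophoresis; activity scored as mRNA induction versus DMSO.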

The target of test [12] is human RAR-related Orphan Receptor beta (RORb), RORB (gene 6096) (UniProt Q92753). The test can be described thus: ATG_RORb_TRANS: Attagene TRANS-FACTORIAL HepG2 Assay for human RAR-related Orphan Receptor beta (RORb) (AID 2283010). The gist of the method: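 Readout is reporter-gene mRNA induction, detected as fluorescence after RT-PCR and capillary electrophoresis, fitted for gain of signal against DMSO controls. Transiently transfected HepG2 liver cells carrying GAL4-UAS reporter constructs were treated for 24 hours.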
Sequence of human RAR-related Orphan Receptor beta (RORb), RORB (gene 6096) (Q92753 whole entry, looked up, the tested form may be a part): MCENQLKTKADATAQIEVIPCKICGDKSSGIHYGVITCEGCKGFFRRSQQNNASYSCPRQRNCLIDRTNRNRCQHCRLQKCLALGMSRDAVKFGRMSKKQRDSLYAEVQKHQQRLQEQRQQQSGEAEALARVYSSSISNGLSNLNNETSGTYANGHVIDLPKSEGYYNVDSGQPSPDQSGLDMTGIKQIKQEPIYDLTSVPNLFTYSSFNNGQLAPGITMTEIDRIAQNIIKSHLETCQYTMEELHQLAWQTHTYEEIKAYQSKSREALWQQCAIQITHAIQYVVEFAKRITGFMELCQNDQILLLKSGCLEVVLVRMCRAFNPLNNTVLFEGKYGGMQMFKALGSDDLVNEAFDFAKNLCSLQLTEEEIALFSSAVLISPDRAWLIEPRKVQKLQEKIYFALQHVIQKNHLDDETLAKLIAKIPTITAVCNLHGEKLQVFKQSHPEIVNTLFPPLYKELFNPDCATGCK

Test [13] can be described thus: BSK_3C_TissueFactor: BioMAP Diversity Plus: 3C Assay for Tissue Factor Biomarker Activity (AID 2282997; active = hit-call score of the fitted dose curve at least 0.9, where 1 is the maximum; inactive = score below 0.9). The conditions noted are these: BioMAP 3C HUVEC, tissue factor biomarker readout; actives raise or lower the signal. In short, it runs like this:
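HUVEC were treated 24 h, then surface tissue factor measured by ELISA and fitted bidirectionally against DMSO. Parallel SRB total-protein staining assessed overt cytotoxicity at the same time point.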

Test [14] can be described thus: BSK_3C_uPAR: BioMAP Diversity Plus: 3C Assay for Urokinase-type plasminogen activator receptor (uPAR) Biomarker Activity (AID 2282998; active = hit-call score of the fitted dose curve at least 0.9, where 1 is the maximum; inactive = score below 0.9). As to conditions: BioMAP 3C HUVEC, uPAR biomarker ELISA; actives raise or lower the signal. In short, it runs like this:
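Endothelial primary cells of human umbilical vein origin received test chemical; 24 h later uPAR was assayed by ELISA. Fitting was bidirectional, DMSO as negative control.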

A short description of test [15]: BSK_3C_VCAM1: BioMAP Diversity Plus: 3C Assay for Vascular cell adhesion molecule 1 (VCAM1) Biomarker Activity (AID 2282999; active = hit-call score of the fitted dose curve at least 0.9, where 1 is the maximum; inactive = score below 0.9). As to conditions: BioMAP 3C HUVEC, VCAM1 ELISA, cytokine-stimulated; actives raise or lower the signal. In short, it runs like this: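 Endothelial cells from human umbilical vein are treated with test chemical. At 24 h, VCAM-1 is measured by ELISA, and responses in either direction are fitted relative to DMSO.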

The nature of test [16]: BSK_4H_Eotaxin3: BioMAP Diversity Plus: 4H Assay for Eotaxin 3 Biomarker Activity (AID 2283000; active = hit-call score of the fitted dose curve at least 0.9, where 1 is the maximum; inactive = score below 0.9;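 note: CCL26 protein level quantified by ELISA in parallel with SRB cytotoxicity check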). The conditions noted are these: primary human endothelial cells (HUVEC); actives raise or lower the signal. The gist of the method: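 Eotaxin-3 (CCL26) levels were measured by ELISA in HUVEC primary cultures 24 h post-dosing. Gain or loss of signal was fitted in both directions, with DMSO serving as baseline and negative control.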

Read-out in test [17]: Intercellular Adhesion Molecule 1 (ICAM1), ICAM1 (gene 3383)
The test can be described thus: BSK_3C_ICAM1: BioMAP Diversity Plus: 3C Assay for Intercellular Adhesion Molecule 1 (ICAM1) Biomarker Activity (AID 2283003; active = hit-call score of the fitted dose curve at least 0.9, where 1 is the maximum; inactive = score below 0.9). The conditions noted are these: primary human endothelial cells (HUVEC); actives raise or lower the signal. The gist of the method:
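ICAM-1 levels measured by ELISA after HUVEC cultures in the 3C system had been dosed for 24 h. Gain or loss of signal relative to DMSO was fitted in both directions.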

A short description of test [18]: BSK_3C_Proliferation: Cell Proliferation Assessment in the BioMAP Diversity Plus: 3C Assay (AID 2283006; active = hit-call score of the fitted dose curve at least 0.9, where 1 is the maximum; inactive = score below 0.9). As to conditions: primary human endothelial cells (HUVEC). The gist of the method:
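Read-out is total protein by SRB absorbance at 560 nm, taken as a proxy for relative cell number. Primary human umbilical vein endothelium cultured below confluence was dosed for 48 h, TCA-fixed and SRB-stained; curves were fitted bidirectionally versus DMSO.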

Sequence of Nuclear receptor subfamily 1 group I member 2 (Homo sapiens) (O75469 whole entry, looked up, the tested form may be a part): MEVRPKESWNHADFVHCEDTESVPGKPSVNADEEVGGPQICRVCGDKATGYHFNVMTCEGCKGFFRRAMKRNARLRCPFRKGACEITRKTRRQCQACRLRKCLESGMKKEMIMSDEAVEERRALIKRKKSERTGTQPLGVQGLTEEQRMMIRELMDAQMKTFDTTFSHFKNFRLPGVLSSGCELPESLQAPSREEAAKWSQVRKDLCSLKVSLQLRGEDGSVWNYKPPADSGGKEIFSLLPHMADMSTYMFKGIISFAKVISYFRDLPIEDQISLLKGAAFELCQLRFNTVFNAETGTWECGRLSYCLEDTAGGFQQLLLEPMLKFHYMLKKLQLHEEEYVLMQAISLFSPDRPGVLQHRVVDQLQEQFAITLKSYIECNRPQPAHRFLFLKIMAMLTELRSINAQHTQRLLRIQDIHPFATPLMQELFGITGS
Sequence of human Peroxisome Proliferator-activated Receptor alpha (PPARa), PPARA (gene 5465) (Q07869 whole entry, looked up, the tested form may be a part): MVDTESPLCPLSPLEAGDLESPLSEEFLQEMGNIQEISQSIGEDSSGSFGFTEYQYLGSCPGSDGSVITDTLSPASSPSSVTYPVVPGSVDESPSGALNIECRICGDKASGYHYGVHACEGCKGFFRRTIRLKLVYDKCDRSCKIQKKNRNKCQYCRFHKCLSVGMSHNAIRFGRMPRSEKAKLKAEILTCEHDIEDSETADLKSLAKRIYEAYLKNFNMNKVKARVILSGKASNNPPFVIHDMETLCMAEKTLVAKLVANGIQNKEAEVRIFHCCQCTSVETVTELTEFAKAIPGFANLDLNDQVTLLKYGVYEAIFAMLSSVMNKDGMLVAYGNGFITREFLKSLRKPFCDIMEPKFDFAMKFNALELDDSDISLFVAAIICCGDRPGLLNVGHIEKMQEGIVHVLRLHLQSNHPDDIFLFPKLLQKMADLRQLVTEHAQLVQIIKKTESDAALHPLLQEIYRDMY
Sequence of human Retinoic Acid Receptor gamma (RARg), RARG (gene 5916) (P13631 whole entry, looked up): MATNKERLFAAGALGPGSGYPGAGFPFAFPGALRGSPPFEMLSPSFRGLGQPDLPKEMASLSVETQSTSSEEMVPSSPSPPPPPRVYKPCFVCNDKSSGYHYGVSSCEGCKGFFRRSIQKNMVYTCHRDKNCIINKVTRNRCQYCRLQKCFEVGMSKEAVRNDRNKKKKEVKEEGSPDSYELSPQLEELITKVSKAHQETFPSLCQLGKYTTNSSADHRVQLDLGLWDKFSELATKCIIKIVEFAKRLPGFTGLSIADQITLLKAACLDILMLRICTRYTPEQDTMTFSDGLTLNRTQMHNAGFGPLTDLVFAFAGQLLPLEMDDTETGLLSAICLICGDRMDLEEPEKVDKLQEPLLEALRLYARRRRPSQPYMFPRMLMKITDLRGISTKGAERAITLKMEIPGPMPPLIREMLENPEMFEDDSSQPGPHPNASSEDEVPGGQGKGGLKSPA

`CCOC(=O)Cc1ccccc1`: the outcome in test [1], in test [2], in test [3], in test [4], in test [5] and in test [6] was inactive.
As for `CCCCN(CCCC)C(=S)S`, the results for the AC50 in test [1], in test [5] and in test [7] were 23.5 µM (active), 5.99 µM (active) and 5.69 µM (active), respectively. In addition, the outcome in test [2], in [3], in [8] and in test [6] was inactive.
In the case of `NNCCO`, the molecule was classed as inactive in test [2], in test [7], in [8] and in test [6].
For `CCCCCCCCCCCCOS(=O)(=O)O`, the call in [1], in [2], in test [7] and in [6] was inactive. Moreover, in test [3], the AC50 was 3.86 µM (active) and 12.1 µM (active).
For `C[C@@H]1O[C@@H](O[C@H]2C[C@@H](O)[C@]3(CO)[C@H]4[C@H](O)C[C@]5(C)[C@@H](C6=CC(=O)OC6)CC[C@]5(O)[C@@H]4CC[C@]3(O)C2)[C@H](O)[C@H](O)[C@H]1O`, the AC50 was 19.5 µM (active) in test [1], 0.62 µM (active) in test [2], 71.4 nM (active) in test [3] and 0.131 µM (active) in test [5]. The outcome in test [9], in test [4], in test [10], in test [11], in test [8] and in [6] was inactive.
As to `ClCc1ccccc1Cl`, the figures for the AC50 in test [1] and in test [2] were 12.4 µM (active) and 74.7 µM (active), respectively. The outcome in [5], in [12] and in test [8] was inactive.
In the case of `c1ccc2sc(SNC3CCCCC3)nc2c1`, the AC50 in test [1] was 80.6 µM (active); in [13], 1.16 µM (active); in test [5] it was 6.77 µM (active); in test [7], 20.2 µM (active). For the same molecule, the molecule was called inactive in test [2], in [14], in test [15], in test [16], in test [3] and in [9]. In addition, the outcome in [17], in [18], in test [12] and in [8] was inactive.
